Assay outcomes from PubChem BioAssay.
Most compounds without a hit are left out; they make up all but 4.1% or so of the library.
hcDAF-12 act = H. contortus DAF-12 activation, primary screen | HEK293 hcDAF-12 lit1-tk-luc reporter, luminescence; 0% DMSO, 100% Δ7-dafachronic acid | activation, % at 6.8 µM | 1.4% of 370,000 active;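 active = activation above the mean of all tested compounds plus 3 SD, cut at about 5.5% in these data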
PolyA inhibitor = yeast polyadenylation inhibition; S. cerevisiae SKY197-pL101 polyadenylation reporter, beta-gal luminescence; efflux-impaired pdr1/pdr3 knockout yeast; score 100 = 6 SD above DMSO; activity score, % at 12 µM; 0.02% of 300,000 active; AID 1875;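 active = lowest replicate activity score at least 50, where 100 means six control SD above control mean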;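 note: yeast exposed to compound for 9 h at 30 °C; higher score means more reporter readthrough which indicates perturbed polyadenylation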
ssDAF-12 act = activates DAF-12 receptor from parasite S. stercoralis. HEK293 ssDAF-12/GRIP1 lit1-tk-luc reporter, luminescence; % of 3 µM dafachronic acid response. activation, % at 6.8 µM. 1% of 370,000 active. AID 652126;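 active = activation above the mean over all tested compounds plus 3 SD, cut at about 0.9% in these data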
DAX1 inh-1 = inhibits human nuclear receptor DAX1; AID 504766; inhibition, % at 6.75 µM; HEK293 Gal4-DAX1 luciferase reporter, luminescence; 0.99% of 340,000 active;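 active = inhibition above the mean over all tested compounds plus 3 SD, cut at about 4.2% in these data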;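 note: inhibition shows as a rise in luminescence from relieved DAX1 repression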
Target sequence (P51843 207-470 limits assumed): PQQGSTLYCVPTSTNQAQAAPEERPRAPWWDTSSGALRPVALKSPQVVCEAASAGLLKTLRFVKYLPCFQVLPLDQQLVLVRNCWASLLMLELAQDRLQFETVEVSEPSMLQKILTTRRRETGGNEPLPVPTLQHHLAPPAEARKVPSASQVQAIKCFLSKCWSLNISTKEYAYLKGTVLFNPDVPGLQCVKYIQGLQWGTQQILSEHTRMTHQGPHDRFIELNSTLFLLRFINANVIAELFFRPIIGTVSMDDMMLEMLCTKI
hgDAF12 agonist = activates the H. glycines DAF-12 receptor ligand-binding domain. activation, % at 6.8 µM. HEK293 GAL4-hgDAF12 UAS-luciferase reporter, agonist luminescence; normalized to butyrate control. 1.8% of 370,000 active;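 active = activation above a cutoff set at the mean of all screened compounds plus 3 SD, cut at about 10% in these data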
DAX1 inh-2 = blocks DAX1 repression of SF-1 activated StAR promoter; HEK293T StAR-luciferase reporter, SF-1/DAX-1 repression relief; inhibition, % at 6.8 µM; 1.1% of 370,000 active; AID 652010;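 active = inhibition above the mean over all tested compounds plus 3 SD, cut at about 3.6% in these data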;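 note: higher inhibition means more luminescence from relief of DAX-1 repression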
LXR ag = LXR-beta agonism as hcDAF-12 counter-screen; HEK293 Gal4-LXR tk-luc reporter, luminescence, 24 h; normalized: DMSO 0%, positive control 100%; 3,400 tested, under 10 active; shares compounds with hcDAF-12 act; activation, % at 6.8 µM; AID 743027;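 active = mean percent activation of the reporter above a cutoff set as the average over tested compounds plus their standard deviation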
Target sequence (P55055 whole entry, looked up, the tested form may be a part): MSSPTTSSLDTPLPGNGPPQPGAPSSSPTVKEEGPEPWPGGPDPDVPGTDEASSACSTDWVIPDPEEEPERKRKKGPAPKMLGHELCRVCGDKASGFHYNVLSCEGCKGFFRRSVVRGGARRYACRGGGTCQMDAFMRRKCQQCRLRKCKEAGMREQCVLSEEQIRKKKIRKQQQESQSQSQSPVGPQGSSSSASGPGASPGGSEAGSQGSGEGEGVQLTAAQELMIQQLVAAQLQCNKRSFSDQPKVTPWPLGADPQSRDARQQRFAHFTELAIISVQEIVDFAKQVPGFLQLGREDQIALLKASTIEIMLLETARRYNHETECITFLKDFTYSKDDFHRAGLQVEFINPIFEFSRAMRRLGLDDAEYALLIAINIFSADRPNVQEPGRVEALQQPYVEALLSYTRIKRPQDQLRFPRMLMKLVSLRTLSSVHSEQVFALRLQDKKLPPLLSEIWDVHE
hcDAF12 conf = confirmation of H. contortus DAF-12 agonists; shares compounds with hcDAF-12 act; HEK293 hcDAF-12 lit1-tk-luc reporter, luminescence; % of Δ7-dafachronic acid response; activation, % at 6.8 µM; 61% of 3,400 active; AID 743032;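 active = mean activation across triplicate tests above the threshold derived from the earlier primary screen, cut at about 5.5% in these data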
Numbers stand for hits.

What do the screens show for `Cc1sc2c(c1C)CN(CCN1CCOCC1)CN2C(=O)c1ccccc1`?
hcDAF-12 act: 9.6; PolyA inhibitor: inactive; ssDAF-12 act: inactive; DAX1 inh-1: inactive; hgDAF12 agonist: inactive; DAX1 inh-2: inactive; LXR ag: inactive; hcDAF12 conf: 6.0

What do the screens show for `COc1ccc(-c2nc3c4ccccc4ccn3c2Cc2ccccc2)cc1OC`?
hcDAF-12 act: 11; ssDAF-12 act: 2.8; hgDAF12 agonist: inactive; DAX1 inh-2: inactive; LXR ag: inactive; hcDAF12 conf: 9.9

How did Clc1ccccc1N1CCN(C2=Nc3ccccc3Sc3ccccc32)CC1 do in these assays?
hcDAF-12 act: inactive; ssDAF-12 act: inactive; hgDAF12 agonist: inactive; DAX1 inh-2: inactive

What do the screens show for `CCC1=[N+](CC(=O)c2ccc(C)cc2)CCn2cccc21`?
hcDAF-12 act: inactive; PolyA inhibitor: inactive; ssDAF-12 act: inactive; DAX1 inh-1: inactive; hgDAF12 agonist: inactive; DAX1 inh-2: inactive

Results for Cc1ccc(S(=O)(=O)Nc2ccc(O)c3ccccc23)c(C)c1 ?
hcDAF-12 act: inactive; PolyA inhibitor: inactive; ssDAF-12 act: inactive; DAX1 inh-1: inactive; hgDAF12 agonist: inactive; DAX1 inh-2: inactive

What do the screens show for `Cc1ccc(C)c(S(=O)(=O)Nc2ccc(O)c3ccccc23)c1`?
hcDAF-12 act: 8.0; PolyA inhibitor: inactive; ssDAF-12 act: inactive; DAX1 inh-1: inactive; hgDAF12 agonist: inactive; DAX1 inh-2: inactive; LXR ag: inactive; hcDAF12 conf: inactive

Results for Cc1ccc(-c2nc(NCc3cccnc3)c3ccccc3n2)cc1 ?
hcDAF-12 act: 6.8; PolyA inhibitor: inactive; ssDAF-12 act: inactive; DAX1 inh-1: inactive; hgDAF12 agonist: inactive; DAX1 inh-2: inactive; LXR ag: inactive; hcDAF12 conf: inactive

How did CCc1cc(=O)n2[nH]c(C)c(-c3ccccc3OC)c2n1 do in these assays?
hcDAF-12 act: inactive; PolyA inhibitor: inactive; ssDAF-12 act: inactive; DAX1 inh-1: inactive; hgDAF12 agonist: inactive; DAX1 inh-2: inactive

What do the screens show for `O=C(Nc1ccc(F)cc1)OC1CC2CC1[C@H]1CCCCN1[C@H]2Cc1ccccc1` (some centres undefined)?
hcDAF-12 act: inactive; ssDAF-12 act: inactive; hgDAF12 agonist: inactive; DAX1 inh-2: inactive

Results for O=C(Cn1cc([N+](=O)[O-])cn1)NCc1cc2ccccc2[nH]1 ?
hcDAF-12 act: 8.0; PolyA inhibitor: inactive; ssDAF-12 act: inactive; DAX1 inh-1: inactive; hgDAF12 agonist: inactive; DAX1 inh-2: inactive; LXR ag: inactive; hcDAF12 conf: inactive

What do the screens show for `COc1ccc(NCc2nc3ccccc3n2C)cc1`?
hcDAF-12 act: 10.0; PolyA inhibitor: inactive; ssDAF-12 act: 2.4; DAX1 inh-1: 5.6; hgDAF12 agonist: 12.0; DAX1 inh-2: inactive; LXR ag: inactive; hcDAF12 conf: 11.6

What do the screens show for `CCCC(C)C(=O)NC1CCCCN(Cc2ccc(C)cc2)C1=O` (centres undefined)?
hcDAF-12 act: inactive; ssDAF-12 act: inactive; hgDAF12 agonist: inactive; DAX1 inh-2: inactive

Results for Nc1c2ccccc2nc2ccccc12 ?
hcDAF-12 act: 14; PolyA inhibitor: inactive; ssDAF-12 act: 2.6; DAX1 inh-1: inactive; hgDAF12 agonist: inactive; DAX1 inh-2: inactive; LXR ag: inactive; hcDAF12 conf: 25

Results for CC(/C=N/N1CCN(c2ccccn2)CC1)=C\c1ccccc1 ?
hcDAF-12 act: 6.7; PolyA inhibitor: inactive; ssDAF-12 act: inactive; DAX1 inh-1: inactive; hgDAF12 agonist: inactive; DAX1 inh-2: inactive; LXR ag: inactive; hcDAF12 conf: inactive

How did CN1C2=N[C@@H](c3ccc4ccccc4c3)CC(=O)N2/C(=C\c2ccccc2)[C@H]1c1ccccc1 do in these assays?
hcDAF-12 act: inactive; ssDAF-12 act: inactive; hgDAF12 agonist: inactive

Results for CC(C)C(=O)Nc1ccc(NC(=O)c2ccccn2)cn1 ?
hcDAF-12 act: 6.7; PolyA inhibitor: inactive; ssDAF-12 act: inactive; DAX1 inh-1: inactive; hgDAF12 agonist: inactive; DAX1 inh-2: inactive; LXR ag: inactive; hcDAF12 conf: inactive

How did CC1CCCCN1C(=O)c1cc2ccccc2cc1O (centres undefined) do in these assays?
hcDAF-12 act: inactive; PolyA inhibitor: inactive; ssDAF-12 act: inactive; DAX1 inh-1: inactive; hgDAF12 agonist: inactive; DAX1 inh-2: inactive

How did O=C(Cc1cccs1)NC1CCCCN(Cc2ccc(Cl)cc2)C1=O (centres undefined) do in these assays?
hcDAF-12 act: inactive; ssDAF-12 act: inactive; hgDAF12 agonist: inactive; DAX1 inh-2: inactive

Results for CCCn1c(=O)[nH]c(=O)c2c(C(=O)OCC)cc(-c3cccs3)nc21 ?
hcDAF-12 act: inactive; PolyA inhibitor: inactive; ssDAF-12 act: inactive; DAX1 inh-1: inactive; hgDAF12 agonist: inactive; DAX1 inh-2: inactive

What do the screens show for `CCN(c1ccccc1)S(=O)(=O)c1cccc(C(=O)OCC(=O)c2c(N)n(C)c(=O)n(C)c2=O)c1`?
hcDAF-12 act: inactive; ssDAF-12 act: inactive; DAX1 inh-1: inactive; hgDAF12 agonist: inactive; DAX1 inh-2: inactive

What do the screens show for `N#C/C(=C\c1ccc(N2CCOCC2)o1)c1nc2ccccc2[nH]1`?
hcDAF-12 act: 11.1; PolyA inhibitor: inactive; ssDAF-12 act: inactive; DAX1 inh-1: inactive; hgDAF12 agonist: inactive; DAX1 inh-2: inactive; LXR ag: inactive; hcDAF12 conf: 5.9

Results for CCc1cccc2c(C(=O)CN3C(=O)NC(C)(c4cccc5ccccc45)C3=O)c[nH]c12 (centres undefined) ?
hcDAF-12 act: inactive; PolyA inhibitor: inactive; ssDAF-12 act: inactive; DAX1 inh-1: inactive; hgDAF12 agonist: inactive; DAX1 inh-2: inactive

Results for COC(=O)c1cn(-c2nc3ccccc3s2)nn1 ?
hcDAF-12 act: 7.8; ssDAF-12 act: inactive; hgDAF12 agonist: inactive; DAX1 inh-2: inactive; LXR ag: inactive; hcDAF12 conf: inactive

How did Cc1cc(-c2ccc3c(c2)COc2c4ccccc4nn2-3)on1 do in these assays?
hcDAF-12 act: 9.0; PolyA inhibitor: inactive; ssDAF-12 act: inactive; DAX1 inh-1: 4.8; hgDAF12 agonist: inactive; DAX1 inh-2: 4.5; LXR ag: inactive; hcDAF12 conf: 10

Results for CNC(=S)N/N=C1\C(=O)c2cccc3cccc1c23 ?
hcDAF-12 act: 10.6; PolyA inhibitor: inactive; ssDAF-12 act: inactive; DAX1 inh-1: inactive; hgDAF12 agonist: inactive; DAX1 inh-2: inactive; LXR ag: inactive; hcDAF12 conf: 9.7

What do the screens show for `COc1ccc(/C=N\NC(=O)C2CCCC2)cc1Br`?
hcDAF-12 act: inactive; PolyA inhibitor: inactive; ssDAF-12 act: inactive; DAX1 inh-1: inactive; hgDAF12 agonist: inactive; DAX1 inh-2: inactive
